# Test results from PubChem BioAssay (Tox21).
# Records with an inconclusive call do not appear. Values without a mark were called inactive. Calls of active or inactive are those of the source. Calls follow the shape of the full dose curve.
# Experiment: qHTS assay for small molecule agonists of the p53 signaling pathway - cell viability (AID 651633);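 also: p53RE-bla HCT reporter cells with a stable beta-lactamase p53 reporter; nearly all actives have a fitted effect of over 30% in size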
# Settings: p53RE-bla HCT-116 viability, ATP luminescence, 16 h; series mostly up to 83.3 µM; activity change, negative = cytotoxicity: at the top concentration
# Description: National Center for Advancing Translational Sciences [NCATS]
# NIH Chemical Genomics Center [NCGC]
# U.S. Environmental Protection Agency [EPA]
# National Institutes of Environmental Health Sciences [NIEHS]
# National Toxicology Program [NTP]
# U.S. Food and Drug Administration [FDA]
# p53, a tumor suppressor protein, is activated following cellular insult, including DNA damage and other cellular stresses. The activation of p53 regulates cell fate by inducing DNA repair, cell cycle arrest, apoptosis, or cellular senescence. The activation of p53, therefore, is a good indicator of DNA damage and other cellular stresses. […] The activation of the reporter gene under culture conditions can be detected by fluorescence intensity. This cell line was used to screen the Tox21 compound library in a 1536-well plate format and to identify agonists that activate the p53 signaling pathway.
# Tox21 Assay Protocol Summary:
# The p53RE-bla cells were dispensed at 4,000 cells/5 ul/well in 1536-well black wall/clear bottom plates using a Multidrop dispenser. After the assay plates were incubated at a 37 C/5% CO2 incubator for 5 hours, 23 nL of compounds dissolved in DMSO, positive controls or DMSO only was transferred to the assay plate by a pin tool. The plates were incubated at 37 C for 16 hours. After 1 uL of LiveBLAzerTM B/G FRET substrate was added using a Flying Reagent Dispenser, the plates were incubated at room temperature for 2 hours, and fluorescence intensity was measured by an Envision plate reader.
# For cell viability readout that measures cytotoxicity, 4 ul/well of CellTiter-Glo reagent was added into the assay plates using a Flying Reagent Dispenser. After 30 min incubation at room temperature, the luminescence intensity in the plates was measured using a ViewLux plate reader.
# % is scaled to controls: 0 for no effect and ±100 for the full control effect.
SMILES,"activity change, negative = cytotoxicity",outcome
CCCC(=O)OC/C=C(\C)CCC=C(C)C,3.43%,
CC(=O)OC(C)=O,14.9% [at 95.3 µM],
Cn1c(=O)c2[nH]c(Br)nc2n(C)c1=O,-5.86%,
CCO[Si](CC)(OCC)OCC,13.7%,
CN(C)CCCO[C@@H]1[C@H]2OC(C)(C)O[C@H]2O[C@@H]1C(O)CO (stereo not given in full),21.5%,
CCCCSCCCC,10.3%,
Cc1ccc(C(=O)O)cc1[N+](=O)[O-],-18.1%,
CCCc1ccc(O)cc1,10.6%,
N#Cc1ccccc1O,-12%,
COC(=O)c1ccccc1C(=O)O,3.98%,
Cc1c(Cl)cccc1Cl,3.36%,
CCCCCCCCCCOC(C)=O,-18.4%,
C=CCCCCCCCC,22.6% [at 95.3 µM],
CC/C=C\CCOC(=O)c1ccccc1O,1.17%,
C/C=C(\C)C(=O)OCCc1ccccc1,21.1%,
Cc1ccc2c(c1)C(=O)c1ccccc1C2=O,5.11%,
O=C(O)CCCCCC(=O)O,9.33% [at 95.3 µM],
CC(=O)O[Si](C)(OC(C)=O)OC(C)=O,-10.9% [at 95.3 µM],
ONc1ccccc1,13.9% [at 95.3 µM],
CC(=O)O[C@H]1C[C@@H]2CC[C@@]1(C)C2(C)C,6.63%,

SMILES,"activity change, negative = cytotoxicity",outcome
OCCN1CCOCC1,-4.25%,
Cc1ccc(C(C)NC(=O)[C@@H](NC(=O)OC(C)C)C(C)C)cc1 (stereo not given in full),7.72%,
COc1ccc(CCO)cc1,12.3%,
CC(C)[C@H]1CC[C@H](C)C[C@@H]1O,-14.7% [at 95.3 µM],
C=Cc1ccc(C(C)(C)C)cc1,6.53%,
CCCCC1CCC(O)CC1 (stereo not given),7.31%,
CC(S)C(C)S (stereo not given),20.7% [at 95.3 µM],
CC(C)NCC(O)c1ccc2ccccc2c1 (stereo not given),12%,
CC(C)COC(=O)c1ccccc1,9%,
C[C@]12CCC(=O)C=C1CC[C@H]1[C@@H]3CC[C@](O)(C(=O)CO)[C@@]3(C)C[C@H](O)[C@@]12F,,inactive
CC1(C)CC(OC(=O)CCCCCCCCC(=O)OC2CC(C)(C)NC(C)(C)C2)CC(C)(C)N1,17.3% [at 39.1 µM],
CCO,10.5% [at 95.3 µM],
OCC(O)CN1CCN(c2ccccc2)CC1 (stereo not given),18.3%,
C=CCN1C[C@H](C(=O)N(CCCN(C)C)C(=O)NCC)C[C@@H]2c3cccc4[nH]cc(c34)C[C@H]21,-6.31%,
CC(C)OC(=O)OCOP(=O)(CO[C@H](C)Cn1cnc2c(N)ncnc21)OCOC(=O)OC(C)C,,inactive
N#CCC(=O)NN,16.6%,
NCC1(Cc2noc(=O)[nH]2)CCCCC1,15.7%,
O=C(Cl)c1ccccc1[N+](=O)[O-],-7.98% [at 95.3 µM],
Cn1c(=O)c2c(ncn2CCO)n(C)c1=O,14.9%,
O=NN(CCCl)C(=O)NC1CCCCC1,10.4%,
